SMILES strings stand for the structures. Over roughly 110,000 compounds, “z-score” has its median near -0.1; the highest 2% begin near 2. This excerpt belongs to a sample that is enriched for the highest values. Activity calls are given as the source filed them.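 How the source made its calls: active means z-score in the third read window above 3 or below -3; inactive means the rest.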

The target in this experiment is Metabotropic glutamate receptor 8 (Rattus norvegicus) (UniProt P70579). In words: rat mGluR8 modulators via GIRK flux, primary screen, cell-based, thallium flux, HTS (AID 488969). To be noted: HEK293 rat mGluR8, GIRK (G protein-gated inwardly rectifying potassium channel) thallium flux, FluoZin2; at 10 µM; stronger effect = higher value; submaximal glutamate (EC20) added with thallium.
Chain of Metabotropic glutamate receptor 8 (Rattus norvegicus) (P70579 whole entry, looked up): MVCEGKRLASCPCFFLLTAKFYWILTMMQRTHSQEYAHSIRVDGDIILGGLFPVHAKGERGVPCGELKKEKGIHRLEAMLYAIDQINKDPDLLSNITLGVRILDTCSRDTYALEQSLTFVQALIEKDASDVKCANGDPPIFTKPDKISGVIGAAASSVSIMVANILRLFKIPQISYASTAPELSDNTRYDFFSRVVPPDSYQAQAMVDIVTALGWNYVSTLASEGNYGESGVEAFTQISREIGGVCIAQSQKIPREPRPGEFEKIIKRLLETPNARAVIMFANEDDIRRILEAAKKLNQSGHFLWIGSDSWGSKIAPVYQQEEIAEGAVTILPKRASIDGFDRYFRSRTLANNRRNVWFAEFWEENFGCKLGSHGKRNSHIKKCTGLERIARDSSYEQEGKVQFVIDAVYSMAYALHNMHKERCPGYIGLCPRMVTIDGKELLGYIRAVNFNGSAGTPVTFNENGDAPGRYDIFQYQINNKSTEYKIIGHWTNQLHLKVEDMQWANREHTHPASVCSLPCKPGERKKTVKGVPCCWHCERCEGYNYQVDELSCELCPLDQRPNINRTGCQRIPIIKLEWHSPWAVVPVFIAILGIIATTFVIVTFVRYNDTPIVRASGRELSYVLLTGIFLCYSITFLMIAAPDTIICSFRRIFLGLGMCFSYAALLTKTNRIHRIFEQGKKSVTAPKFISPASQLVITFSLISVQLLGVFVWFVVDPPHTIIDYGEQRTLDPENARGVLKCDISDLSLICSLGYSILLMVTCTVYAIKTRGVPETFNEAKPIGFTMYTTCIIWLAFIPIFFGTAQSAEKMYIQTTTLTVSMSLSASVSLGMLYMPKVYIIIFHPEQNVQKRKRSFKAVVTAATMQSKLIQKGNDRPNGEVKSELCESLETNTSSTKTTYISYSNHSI
`COc1ccc(NC(=O)OCCn2c([N+](=O)[O-])cnc2C)cc1` gave a z-score of -0.144.

Turning to `O=C(O)CCCN1C(=O)/C(=C/c2ccc(-c3nc4ccccc4s3)o2)SC1=S`, the z-score was 0.773.

`Oc1cnc2ccccc2c1CN1CCOCC1` yielded a z-score of -0.0791.

In the case of `Cc1ccc(-n2[nH]c(C)c(/C=N/n3c(C)nc4ccccc4c3=O)c2=O)cc1`, the z-score was 0.177.

`CN1CCN(C(=O)CN(Cc2ccc(Cl)cc2)S(C)(=O)=O)CC1` showed a z-score of 0.244.

In turn, `Cc1ccc(OCC(=O)Nc2cc(S(=O)(=O)N3CCCCC3)ccc2C)c([N+](=O)[O-])n1` showed a z-score of -0.377.

Consider `CC(C)NC(=O)CSCc1c(Cl)cccc1Cl`, for which the z-score is -0.342.

On to `COc1ccc(C(=O)NC(=S)NCCO)cc1Br`, for which the z-score is 4.72 (active).

For `CCNC(=S)Nc1cc(Cl)ccc1Oc1ccccc1`, the z-score was found to be 0.269.

The compound `O=C(O)CCC(=O)NC1CCCCC1` showed a z-score of -0.0259.

`CCSC1=N/C(=C\c2ccc(OC)cc2)C(=O)N1`: the z-score was found to be -0.286.

Regarding `CCC(c1nnnn1C(C)(C)C)N1CCN(C2CCCC2)CC1` (centres undefined), the z-score worked out at 0.224.

Compound `CCCCCCOC(=O)C(C#N)c1nc2ccccc2nc1N1CCCCC1` (centres undefined) came in with a z-score of -0.00593.

As to `Cn1c(SCC(=O)N2c3ccccc3CCc3ccccc32)nnc1-c1ccc(O)cc1`, the z-score was 5.88 (active).

With `C=CCN(CC=C)S(=O)(=O)c1ccc(NC(=S)NC(=O)c2ccc(-c3ccccc3)cc2)cc1`, the z-score is -0.107.

As for `CCN(CC)C(=O)COc1ccc2oc(C)c(C(=O)OC)c2c1`, the z-score was 3.23 (active).

As for `Cc1nc2sccn2c(=O)c1Br`, the z-score is 0.0767.

With `COc1nc(NCc2ccco2)nc(NC2CCCCC2)n1`, the z-score was determined as -0.224.

Turning to `Cc1cc(NC(=O)c2ccc(S(=O)(=O)N3CCCC3)cc2)nc2c1c(=O)oc1ccccc12`, the z-score was 0.442.

`CCOC(=O)CN1NC2(CCC(C)CC2)NC1=S` (centres undefined) came in with a z-score of -0.408.

On to `CC(=O)CC1(O)C(=O)N(Cc2ccccc2)c2ccccc21` (centres undefined), for which the z-score was 0.034.

Turning to `O=C(NC(=S)NCc1ccccc1)c1ccccc1F`, the z-score was 1.93.

As to `S=c1[nH]nc(-c2ccco2)n1Cc1ccccc1`, the z-score was 0.271.

`COc1ccccc1S(=O)(=O)Nc1cccc(-c2nnc3n2CCCCC3)c1` registered a z-score of -0.163.

The compound `O=C(NCC(=O)N(Cc1ccco1)C(C(=O)NC1CCCCC1)c1cccnc1)c1ccco1` (centres undefined) came in with a z-score of 0.556.

Consider `O=C(CSc1ccc(-c2ccco2)nn1)c1ccccc1`, for which the z-score was 7.29 (active).

As for `CC1(C)CN2C(=S)N(c3ccccc3)C(c3ccccc3)N2C1` (centres undefined), the z-score was -0.619.

In turn, `O=C(NCCc1ccccc1)c1ccco1` returned a z-score of -0.2.

Regarding `Cc1cccc(-n2c(SCc3cc(=O)n4ccsc4n3)nc3ccccc3c2=O)c1`, the z-score is -0.276.

For `Cc1ccc(-c2nc3ncccc3o2)cc1NC(=O)Cc1ccc(Cl)cc1`, the z-score stood at 0.497.

Compound `COCC(C)n1c(C)cc(C(=O)COC(=O)c2oc3ccccc3c2C)c1C` (centres undefined) came in with a z-score of -0.927.

`CN(Cc1cccs1)C(=O)CCc1ccc(S(=O)(=O)N2CCOCC2)cc1`: the z-score is 0.00198.

`CCOC(=O)N1CCN(/C=C(\C#N)c2nc3ccccc3s2)CC1` returned a z-score of 1.73.

In turn, `CCC(=O)Nc1nnc(-c2ccc(OC)cc2)o1` came in with a z-score of -0.442.

For `S=C1NCCOCCOCCOCCN1`, the z-score is -0.259.

For the compound `COc1ccc2nc(SCc3cnc(C)nc3N)[nH]c2c1`, the z-score was 0.0366.

On to `Fc1cccc2sc(Nc3nc4ccccc4s3)nc12`, for which the z-score is 2.21.

Compound `COC(=O)c1ccccc1NC(=O)CN(C)S(=O)(=O)c1ccc(OC)cc1` returned a z-score of 0.195.

Compound `Cc1noc(/C=C/N(C)C)c1S(=O)(=O)NC1CCCCC1` showed a z-score of -0.658.

`O=C(CSc1nc2c(c(C(F)(F)F)n1)CCc1ccccc1-2)NCc1ccccc1` registered a z-score of 0.257.

In turn, `Cc1cc2cc(CN(CC3CCCO3)C(=S)Nc3ccccc3)c(=O)[nH]c2cc1C` (centres undefined) had a z-score of -0.235.

`CCOC(=O)Cc1csc(NC(=O)c2ccc(Br)s2)n1`: the z-score was 1.08.

As for `O=C(NC(=S)NNC(=O)c1cccs1)c1ccco1`, the z-score was 1.08.

`c1ccc(-c2oc3ncnc(NCCN4CCOCC4)c3c2-c2ccccc2)cc1` displayed a z-score of -0.115.

`CN(C)CCN1C(=O)C(O)=C(C(=O)c2cc3ccccc3o2)C1c1ccc(N(C)C)cc1` (centres undefined) registered a z-score of -0.145.

On to `O=C(NNC(=O)c1cc(-c2ccccc2)n(-c2ccccc2)n1)c1cccc([N+](=O)[O-])c1`, for which the z-score is 6.49 (active).

`Cc1cc(C)n2nc(C(=O)NCc3ccccc3)cc2n1` gave a z-score of 0.128.

`CC1CCCN(C(=O)C2CCCN(S(=O)(=O)c3cccc4nsnc34)C2)C1` (centres undefined) had a z-score of 0.195.

On to `S=C(NCCc1ccccc1)N/N=C/c1cccc(Cl)c1Cl`, for which the z-score was determined as 2.63.

For `CCOC(=O)c1c(C=O)c(C)n(Cc2ccc(Cl)cc2)c1C`, the z-score is 0.0766.

On to `CCN(CC)CCn1c(=S)[nH]c2ccc(Cl)cc2c1=O`, for which the z-score is 1.01.

The compound `N=c1n(Cc2ccccc2)c2ccccc2n1CC(O)COc1ccccc1` (centres undefined) returned a z-score of 0.257.

`C=CCn1c(-c2csc(-c3ccccc3)n2)n[nH]c1=S`: the z-score was 0.103.

Consider `COc1ccc(CNC(=O)CN(C(=O)c2ccc(CN3CCOCC3)o2)C2CCCC2)cc1`, for which the z-score amounted to -0.1.

With `CCCCN(C)S(=O)(=O)c1ccc(C(=O)Nc2nnc(-c3cccs3)o2)cc1`, the z-score was 7.18 (active).

Take `CC(=O)c1c(C)[nH]c(C(=O)COc2ccc(C#N)cc2)c1C`: the z-score is -0.0197.

On to `Cc1ccc(C)c(NC(=S)c2ccc3ccccc3n2)c1`, for which the z-score is 0.103.

Take `Cc1c2cccn2cc[n+]1C`: the z-score came to -0.16.

`COC(=O)c1sc(NC(=S)NC(=O)c2ccccc2)nc1C` came in with a z-score of 2.47.

As for `Fc1ccc(/C=N/NC(=S)Nc2ccc(Cl)cc2)cc1F`, the z-score was 6.19 (active).

`CCCCc1ccc(S(=O)(=O)NCCc2ccncc2)cc1` displayed a z-score of 0.298.

Take `c1ccc(CN2CCOCC2)cc1`: the z-score is 0.378.

Consider `O=C(NC1CCCC1)c1cccc(NC(=O)c2ccco2)c1`, for which the z-score worked out at 0.253.

On to `C=CCC(NCc1ccccc1)c1ccco1` (centres undefined), for which the z-score stood at 2.42.

On to `COC(=O)c1cc(-c2cccc(OC)c2)on1`, for which the z-score was -1.1.

On to `CCOC(=O)c1ccccc1Nc1cn(C(C)=O)c2ccccc12`, for which the z-score was 2.73.

In turn, `O=C(CCCn1c(=S)[nH]c2cc3c(cc2c1=O)OCO3)N1CCN(C2CCCCC2)CC1` yielded a z-score of -0.008.

`COC(=O)Nc1nnc(Cc2ccccc2)s1` registered a z-score of -0.412.

For `Oc1cccc(NC(=S)Nc2cccnc2)c1`, the z-score amounted to -0.756.

In the case of `COc1ccccc1-n1cnnc1SCC(=O)N1CC(=O)Nc2ccccc21`, the z-score was -0.0356.

Regarding `O=C(Nc1ccccc1C(=O)N/N=C/c1ccco1)c1ccc(Cl)cc1`, the z-score was determined as 0.162.

As for `O=C1CCN(C(=O)Nc2cccc(Cl)c2)N1`, the z-score is -0.0566.

`COc1ccc2cc(C(=O)Nc3ccc(F)cc3)sc(=O)c2c1OC` displayed a z-score of 0.534.

Compound `CN(C(=O)c1ccncc1)c1nnc(-c2cnccn2)s1` returned a z-score of -0.251.

Compound `C(=C\c1cccc2ccccc12)/c1nnc(-c2cccs2)o1` registered a z-score of -0.201.

For `O=C(O)CCCCCN1C(=O)/C(=C/c2ccncc2)SC1=S`, the z-score was -0.0629.

`Clc1ccc2c(c1)C(N1CCNCC1)Cc1ccccc1S2` (centres undefined): the z-score was 3.92 (active).

The compound `COC(=O)c1ccc(COC(=O)c2ccc(SC)cc2OC)cc1` registered a z-score of -0.178.

Consider `O=P(OC1CCCCC1)(OC1CCCCC1)C(O)c1ccccc1` (centres undefined), for which the z-score was -0.904.

With `Cc1ccnc(NC(=S)NC(=O)c2cccs2)c1`, the z-score is 7.29 (active).

In the case of `O=C1Cc2ccccc2Sc2ccc(Cl)cc21`, the z-score was -0.097.

For the compound `Cc1cccc(N=c2oc3cc(O)ccc3cc2C(N)=O)c1`, the z-score amounted to 0.0144.

As for `CC(=O)Nc1ccc(N2CCCCC2)c(C(=O)Nc2cccc(C)c2)c1`, the z-score was -0.0504.

Regarding `Cc1cc(C(=O)NCCCC(=O)O)c(C)o1`, the z-score was -0.154.

The compound `CN(C)CCCNS(=O)(=O)c1ccc(N2CCC(c3ccc(Cl)cc3)=N2)cc1` displayed a z-score of 2.59.

The compound `CC12CCC(C(=O)N3CCc4ccccc43)(CC1=O)C2(C)C` (centres undefined) showed a z-score of 0.155.

As to `O=C(NC(=S)N1CCN(c2ccc([N+](=O)[O-])cc2)CC1)c1ccc(F)cc1`, the z-score was 9.01 (active).

Consider `S=c1[nH]cnc2scc(-c3ccccc3)c12`, for which the z-score is 13.1 (active).

The compound `CNC(=O)NC(=O)CSc1nc2ccccc2n1CCOC` showed a z-score of -0.465.

Take `Cc1ccc(Cn2c(SCC(=O)N3CC(=O)Nc4ccccc43)nc3ccccc3c2=O)cc1`: the z-score stood at 1.31.

For `CCCCCn1ccc(=N)cc1`, the z-score was found to be 1.99.

Take `Cc1ccc(NC(=O)COC(=O)CNC(=O)c2cccc([N+](=O)[O-])c2)cc1S(=O)(=O)N1CCCCCC1`: the z-score is 0.745.

`CCOC(=O)c1c(C(F)(F)F)nc2ncccn12` returned a z-score of -0.534.

`O=C(NCCO)c1nc2ccccc2s1`: the z-score amounted to 1.28.

`COc1ccc(NS(=O)(=O)c2ccc(N3CCCC3)c(NC(=S)Nc3cccc(C)c3C)c2)cc1` registered a z-score of 0.291.

`COc1cccc(/C=N/NC(=O)CCn2nnc3ccccc32)c1` displayed a z-score of 2.1.

The compound `Cc1ccccc1NC(=S)NC(C)CCc1ccccc1` (centres undefined) gave a z-score of 0.22.

On to `COC(=O)c1cc2ccsc2n1Cc1cc(=O)n2ccccc2n1`, for which the z-score is -0.127.

`CC1(C)Cc2ccccc2C(/C(=N\Nc2cccc(Cl)c2)C(N)=O)=N1`: the z-score is 3.23 (active).

`CC(C)COn1c(=S)[nH]c2ccccc2c1=O`: the z-score is 3.03 (active).

In turn, `Cc1ccc(S(=O)(=O)N(C)CC(=O)O/N=C(\N)c2ccc([N+](=O)[O-])cc2)cc1` yielded a z-score of -0.621.

For `CCN(CC)C(=O)CN(c1ccc2c(c1)OCO2)S(C)(=O)=O`, the z-score is 2.51.

For `CNc1nc(SCc2ccccc2Cl)nc2c1CCCC2`, the z-score is -0.358.

`CC(=O)Nc1cccc(NC(=O)CSc2nnc(Cc3cccn3C)n2-c2ccc(C)cc2)c1` returned a z-score of -0.278.

In turn, `Cc1ccc(NC(=O)NNC(=O)c2cccs2)cc1` came in with a z-score of 0.53.

For the compound `CCC(C)NC(=O)Cn1c(COc2ccc(Cl)cc2Cl)nc2ccccc21` (centres undefined), the z-score came out at -2.32.

`COc1cc(SC)ccc1C(=O)N(C)Cc1ccccc1` returned a z-score of 0.253.

For the compound `CN(C)S(=O)(=O)N1CCN(C(=O)N2CCCCCC2)CC1`, the z-score is -0.197.

Regarding `O=S(=O)(Nc1cccnc1)c1cc(Cl)ccc1Cl`, the z-score is -0.00571.
